From PubChem BioAssay (NCATS)
Results filed as inconclusive are left out. The source made the active and inactive calls. The call rests on the fitted dose curve; in most records, active means well fitted inhibition curve with a large enough effect; inconclusive means small, poorly fitted or top-dose-only effect; inactive means flat fitted curve, though single readings scatter.

Experiments:
Experiment in all cases: qHTS profiling for inhibitors of Plasmodium falciparum proliferation (AID 504749); further: nearly all actives have a fitted effect of over 60% in size
Settings in all cases: P. falciparum in erythrocytes, SYBR Green DNA, 72 h; series mostly up to 28.7 µM
[1] = tested on: CP250
Procedure, shortened: (§1)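 Three-day growth assay of blood-stage parasites in erythrocytes (0.3% parasitemia, 2.5% hematocrit) at 37 C, 5% CO2, quantified by SYBR Green DNA staining after overnight detergent lysis.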

[2] = tested on: CP252
Procedure, shortened: as §1

[3] = tested on: CP256
Procedure, shortened: as §1

[4] = tested on: CP260
Procedure, shortened: as §1

[5] = tested on: CP262
Procedure, shortened: as §1

[6] = tested on: CP265
Procedure, shortened: as §1

[7] = tested on: CP286
Procedure, shortened: as §1

[8] = tested on: CP297
Procedure, shortened: as §1

[9] = tested on: DFO2036
Procedure, shortened: as §1

[10] = tested on: CP266
Procedure, shortened: as §1

[11] = tested on: CP268
Procedure, shortened: as §1

[12] = tested on: CP269
Procedure, shortened: as §1

[13] = tested on: CP291
Procedure, shortened: as §1

[14] = tested on: CP305
Procedure, shortened: as §1

[15] = tested on: CP315
Procedure, shortened: as §1

[16] = tested on: CP325
Procedure, shortened: as §1

[17] = tested on: CP329
Procedure, shortened: as §1

[18] = tested on: CP335
Procedure, shortened: as §1

[19] = tested on: DIV14
Procedure, shortened: as §1

[20] = tested on: DIV17
Procedure, shortened: as §1

Measured: Potency
Potency means the concentration at half of the fitted maximal effect.

CCN(CC)C(=O)/C(Cl)=C(\C)OP(=O)(OC)OC
active: [8] 13500 nM
inactive: [1] | [2] | [3] | [4] | [5] | [6] | [7] | [9]

CNC(C)C(O)c1ccc(O)cc1 (stereo unspecified)
not listed: [4]
inactive: all other assays above

CCOc1ccc2c3c1O[C@H]1[C@@H](O)C=C[C@H]4[C@@H](C2)N(C)CC[C@@]341
active: [8] 15100 nM | [19] 15100 nM
inactive: [1] | [2] | [3] | [4] | [6] | [10] | [7] | [17] | [18] | [9]

CN1CCCC(=C(c2cccs2)c2cccs2)C1
active: [20] 6750 nM
inactive: [1] | [3] | [10] | [12] | [15]

COc1ccc2c3c1O[C@H]1C(=O)CC[C@H]4[C@@H](C2)N(C)CC[C@]314
not listed: [10]
inactive: all other assays above

O=C1CN=C(c2ccccc2)c2cc(Cl)ccc2N1CC1CC1
not listed: [4] | [7] | [18] | [20]
inactive: all other assays above

CC12NC(Cc3ccccc31)c1ccccc12 (stereo unspecified)
inactive: [1] | [5] | [10] | [11] | [14] | [15] | [16]
active: [6] 8910 nM | [8] 6010 nM

C=CCN1CC[C@]23c4c5ccc(O)c4O[C@H]2[C@@H](O)C=C[C@H]3[C@H]1C5
not listed: [10]
inactive: all other assays above

CCOP(=O)(OCC)O/C(=C/Cl)c1ccc(Cl)cc1Cl
not listed: [4] | [6] | [13] | [18] | [19] | [20]
inactive: all other assays above

C[C@]12CCC(=O)C[C@@H]1CC[C@@H]1[C@@H]2CC[C@]2(C)[C@@H](O)CC[C@@H]12
not listed: [1] | [4]
inactive: all other assays above

N#CC1(N2CCCCC2)CCCCC1
not listed: [4]
inactive: all other assays above

OC(c1ccccc1)(c1ccccc1)C1CN2CCC1CC2 (stereo unspecified)
active: [20] 3790 nM
not listed: [4] | [8] | [10] | [18] | [19]
inactive: all other assays above

[N-]=[N+]=CC(=O)OCC(N)C(=O)O (stereo unspecified)
not listed: [4]
inactive: all other assays above

O=C(CS(=O)C(c1ccccc1)c1ccccc1)NO (stereo unspecified)
not listed: [4]
inactive: all other assays above

C[C@H]1CCC[C@H](O)CCCCCc2cc(O)cc(O)c2C(=O)O1
not listed: [1] | [4] | [8] | [19] | [20]
inactive: all other assays above

COc1ccc2c(c1OC)C(=O)OC2C1c2cc3c(cc2CCN1C)OCO3 (stereo unspecified)
inactive: [1] | [2] | [3] | [4] | [6] | [7] | [9]

c1ccc2cc(CC3=NCCN3)ccc2c1
not listed: [10] | [19]
inactive: all other assays above

CCCC(=O)OC(C(Cl)(Cl)Cl)P(=O)(OC)OC (stereo unspecified)
not listed: [3] | [15] | [16]
inactive: all other assays above

C[CH2][Hg][S]c1ccccc1C(=O)O
active: [1] 3550 nM | [2] 3160 nM | [3] 3160 nM | [4] 1000 nM | [6] 1410 nM | [10] 4260 nM | [11] 3790 nM | [12] 1690 nM | [7] 1410 nM | [13] 3790 nM | [8] 1690 nM | [14] 3790 nM | [15] 4260 nM | [16] 1690 nM | [17] 1690 nM | [18] 1350 nM | [9] 2000 nM | [19] 1900 nM | [20] 1510 nM

CCC(C)(S(=O)(=O)CC)S(=O)(=O)CC
not listed: [1] | [4]
inactive: all other assays above

S=C(S)N1CCNCC1
not listed: [4]
inactive: all other assays above

O=C(CCl)c1ccc(Oc2ccc(C(=O)CCl)cc2)cc1
not listed: [10]
inactive: all other assays above

C[N+]1(C)CCCCC1COC(=O)C(O)(c1ccccc1)c1ccccc1 (stereo unspecified)
not listed: [3] | [4]
inactive: all other assays above

C[C@H]1CC[C@@H]2[C@@H](C)[C@H]3[C@H](C[C@H]4[C@@H]5CC=C6CC(O[C@@H]7O[C@H](CO)[C@H](O)[C@H](O[C@@H]8O[C@H](CO)[C@@H](O)[C@H](O)[C@H]8O)[C@H]7O[C@H]7O[C@@H](C)[C@H](O)[C@@H](O)[C@H]7O)CC[C@]6(C)[C@H]5CC[C@]34C)N2C1 (stereo partly specified)
not listed: [3]
inactive: all other assays above

C[C@@H](Cc1ccccc1)NCCC(c1ccccc1)c1ccccc1
inactive: [2] | [15] | [16] | [17] | [9]
active: [19] 3220 nM | [20] 2560 nM

CNC(=O)Oc1ccccc1C(=O)Nc1ccccc1
not listed: [3] | [5] | [8] | [15] | [19] | [20]
inactive: all other assays above

COC([CH2][Hg])CNC(=O)c1ccccc1OCC(=O)O (stereo unspecified)
not listed: [4]
inactive: all other assays above

F/C(COc1ccc2c(c1)[nH]c1ccccc12)=C1/CN2CCC1CC2
active: [4] 5620 nM | [6] 8910 nM | [7] 7080 nM | [9] 11200 nM | [19] 4260 nM | [20] 6750 nM
inactive: [5] | [16]

C/C(=C\c1csc(C)n1)[C@@H]1C[C@@H]2O[C@]2(C)CCC[C@H](C)[C@H](O)[C@@H](C)C(=O)C(C)(C)[C@@H](O)CC(=O)O1
active: [1] 7.1 nM | [2] 3.5 nM | [3] 2.2 nM | [4] 2.2 nM | [6] 4 nM | [12] 3.8 nM | [7] 1.8 nM | [13] 2.1 nM | [8] 4.3 nM | [15] 2.4 nM | [16] 2.7 nM | [17] 3.4 nM | [18] 1.2 nM | [9] 3.2 nM | [19] 3.4 nM | [20] 3.4 nM
